According to PubChem BioAssay (EPA / NIEHS):
Where “and” joins values, the source holds several entries; their conditions need not be identical. Equal values may be shown once. Records with an inconclusive call do not appear. The source holds several records for some structures; these can differ, active in one and inactive in another. Calls of active or inactive are those of the source. The calls were made as follows, unless noted: active = hit-call score of the fitted dose curve at least 0.9, where 1 is the maximum; inconclusive = response in the unintended direction; inactive = score below 0.9.

Assays:
[1] = target: Cytochrome P450 2C18 (Homo sapiens) (UniProt P33260); assay: NVS_ADME_hCYP2C18: NovaScreen (NVS) CYP450-related Enzyme Activity (ADME) Assay for human CYP2C18 (AID 2283103; active = hit-call score of the fitted dose curve at least 0.9, where 1 is the maximum; inactive = score below 0.9)
How it was run: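 Cell-free recombinant human CYP2C18 with fluorogenic substrate; fluorescence intensity read 0.5 h after dosing. Single-point screen at 10 uM in duplicate, then concentration-response up to 20 uM; loss of signal fitted against acetonitrile baseline.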

[2] = target: human CYP4F12, CYP4F12 (gene 66002) (UniProt Q9HCS2); assay: NVS_ADME_hCYP4F12: NovaScreen (NVS) CYP450-related Enzyme Activity (ADME) Assay for human CYP4F12 (AID 2283111)
How it was run: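 Cell-free fluorescence assay of recombinant human CYP4F12 activity on a specific substrate, read 0.5 h after dosing. Primary screen in duplicate at 10 uM, then concentration series for actives; loss of signal fitted against acetonitrile negative control.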

[3] = target: human Acetylcholinesterase (AChE), ACHE (gene 43) (UniProt P22303); assay: NVS_ENZ_hAChE: NovaScreen (NVS) Enzymatic Assay for human Acetylcholinesterase (AChE) (AID 2283129)
How it was run: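 Cell-free colorimetric enzyme-activity assay; compounds read 0.33 hour after dosing, loss of signal vs DMSO baseline. Primary screen in duplicate at 25 uM single concentration, with active compounds retested in concentration series.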

[4] = target: human AMP-activated Protein Kinase, alpha 1 (AMPKa1), PRKAA1 (gene 5562) (UniProt Q13131); assay: NVS_ENZ_hAMPKa1: NovaScreen (NVS) Enzymatic Assay for human AMP-activated Protein Kinase, alpha 1 (AMPKa1) (AID 2283130)
How it was run: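 Recombinant human AMPKα1 activity was measured cell-free by fluorescent substrate conversion with electrophoretic mobility-shift separation, 1 h after dosing. Duplicate single-point screening was at 25 uM; actives (≥30% inhibition) were retested in concentration-response up to 50 uM.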

Caspase-1 (Homo sapiens) = Caspase-1 (Homo sapiens) (UniProt P29466); assay: NVS_ENZ_hCASP1: NovaScreen (NVS) Enzymatic Assay for human Caspase 1 (CASP1) (AID 2283132)
How it was run: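 Cell-free enzymatic assay with E. coli-expressed recombinant protein; fluorescence intensity read 1 hour after dosing. Single-concentration duplicate screen at 25 uM, then concentration-response up to 50 uM; activity fitted relative to DMSO, loss of signal meaning inhibition.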

[5] = target: human Caspase 2 (CASP2), CASP2 (gene 835) (UniProt P42575); assay: NVS_ENZ_hCASP2: NovaScreen (NVS) Enzymatic Assay for human Caspase 2 (CASP2) (AID 2283135)
How it was run: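 E. coli-expressed enzyme in a cell-free protease assay, fluorescence read 1 h after dosing. Compounds at 25 uM in duplicate, with concentration-response up to 50 uM for hits; loss of signal against DMSO baseline.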

[6] = target: human Aurora Kinase A - serine/threonine-protein Kinase 6 (AurA), AURKA (gene 6790) (UniProt O14965); assay: NVS_ENZ_hAurA: NovaScreen (NVS) Enzymatic Assay for human Aurora Kinase A - serine/threonine-protein Kinase 6 (AurA) (AID 2283142)
How it was run: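 Cell-free enzymatic assay with human Aurora A, 1 hour after dosing. Fluorescent substrate turnover detected after electrophoretic mobility shift separation of substrate and product. Screened at 25 uM, actives retested in concentration-response up to 50 uM.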

[7] = target: human Fibroblast Growth Factor Receptor 1 (FGFR1), FGFR1 (gene 2260) (UniProt P11362); assay: NVS_ENZ_hFGFR1: NovaScreen (NVS) Enzymatic Assay for human Fibroblast Growth Factor Receptor 1 (FGFR1) (AID 2283159);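 also: hits lower the signal so potencies describe inhibitors of the kinase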
How it was run: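 Cell-free recombinant kinase with fluorescent substrate, product separated by electrophoretic mobility shift; read 1 hour after dosing, loss of signal relative to DMSO. Initial screen in duplicate at 25 uM, actives followed in concentration series.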

[8] = target: human IkappaB Kinase alpha (IKKa), CHUK (gene 1147) (UniProt O15111); assay: NVS_ENZ_hIKKa: NovaScreen (NVS) Enzymatic Assay for human IkappaB Kinase alpha (IKKa) (AID 2283167)
How it was run: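 Cell-free recombinant human IKKa with fluorescent substrate, product separated by electrophoretic mobility shift; read 1 hour after dosing. Primary screen duplicate at 25 uM, actives then concentration-response up to 50 uM; loss of signal relative to DMSO.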

[9] = target: human Mitogen-Activated Protein Kinase 1 (MAPK 1), MAPK1 (gene 5594) (UniProt P28482); assay: NVS_ENZ_hMAPK1: NovaScreen (NVS) Enzymatic Assay for human Mitogen-Activated Protein Kinase 1 (MAPK 1) (AID 2283175)
How it was run: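 Cell-free recombinant human MAPK1 enzymatic assay, fluorescence/electrophoretic mobility shift read at 1 h; loss of signal vs DMSO. Primary screen in duplicate at 25 uM; actives (e.g. ≥30% inhibition) run as concentration-response up to 50 uM.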

[10] = target: human MET Proto-Oncogene, Receptor Tyrosine Kinase (MET), MET (gene 4233) (UniProt P08581); assay: NVS_ENZ_hMet: NovaScreen (NVS) Enzymatic Assay for human MET Proto-Oncogene, Receptor Tyrosine Kinase (MET) (AID 2283180)
How it was run: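 Cell-free MET kinase assay using recombinant protein and fluorescent substrate, with mobility-shift separation; read 1 h after dosing. Primary duplicate at 25 uM; actives in singleton concentration-response to 50 uM maximum. Signal loss versus DMSO.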

[11] = target: human Matrix Metalloproteinase-1 (MMP1), MMP1 (gene 4312) (UniProt P03956); assay: NVS_ENZ_hMMP1: NovaScreen (NVS) Enzymatic Assay for human Matrix Metalloproteinase-1 (MMP1) (AID 2283181)
How it was run: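 Human MMP1 enzyme activity measured by fluorescence 1 h after dosing, cell-free, with a specific substrate. Screened in duplicate at 25 uM; hits (e.g. 30% inhibition) run in concentration-response up to 50 uM; loss of signal versus DMSO.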

[12] = target: human p21 Activated Kinase 4 (PAK4), PAK4 (gene 10298) (UniProt O96013); assay: NVS_ENZ_hPAK4: NovaScreen (NVS) Enzymatic Assay for human p21 Activated Kinase 4 (PAK4) (AID 2283189)
How it was run: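 Cell-free recombinant human PAK4 activity assay; fluorescent substrate and product separated by electrophoretic mobility shift, read 1 h after dosing. Initially tested in duplicate at 25 uM, relative to DMSO baseline.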

[13] = target: human Phosphatase and Tensin Homolog (PTEN), PTEN (gene 5728) (UniProt P60484); assay: NVS_ENZ_hPTEN: NovaScreen (NVS) Enzymatic Assay for human Phosphatase and Tensin Homolog (PTEN) (AID 2283203)
How it was run: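 Cell-free recombinant human PTEN with fluorescent substrate; product separated by electrophoretic mobility shift and read by fluorescence 1 h after dosing. Primary screen in duplicate at 25 uM, actives followed in concentration series versus DMSO.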

[14] = target: human Protein Tyrosine Phosphatase Non-receptor Type 2 (PTPN2), PTPN2 (gene 5771) (UniProt P17706); assay: NVS_ENZ_hPTPN2: NovaScreen (NVS) Enzymatic Assay for human Protein Tyrosine Phosphatase Non-receptor Type 2 (PTPN2) (AID 2283207)
How it was run: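 Cell-free recombinant enzyme with fluorescent substrate, product separated by electrophoretic mobility shift; read 1 h after dosing. Primary screen single concentration (25 uM) in duplicate; actives followed in concentration series; loss of signal versus DMSO.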

[15] = target: human Raf-1 Proto-Oncogene, serine/threonine Kinase (RAF1), RAF1 (gene 5894) (UniProt P04049); assay: NVS_ENZ_hRAF1: NovaScreen (NVS) Enzymatic Assay for human Raf-1 Proto-Oncogene, serine/threonine Kinase (RAF1) (AID 2283216)
How it was run: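 Cell-free recombinant kinase with specific fluorescent substrate, product separated by electrophoretic mobility shift; read 1 h after dosing. Primary screen at 25 uM in duplicate; hits then run in concentration-response up to 50 uM, fitted as loss of signal versus DMSO.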

[16] = target: human Tyrosine Protein Kinase Receptor Tie-2 (Tie2), TEK (gene 7010) (UniProt Q02763); assay: NVS_ENZ_hTie2: NovaScreen (NVS) Enzymatic Assay for human Tyrosine Protein Kinase Receptor Tie-2 (Tie2) (AID 2283225)
How it was run: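 Recombinant human Tie2 kinase activity was read cell-free by fluorescence with electrophoretic mobility shift, 1 hour after dosing. The screen used 25 uM in duplicate, then concentration-response up to 50 uM. Signal loss was scored against DMSO.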

[17] = target: rat Adenylate Cyclase, Forskolin Stimulated, Adcy5 (gene 64532) (UniProt Q04400); assay: NVS_ENZ_rACFSKBinding: NovaScreen (NVS) Enzymatic Assay for rat Adenylate Cyclase, Forskolin Stimulated (AID 2283232)
How it was run: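 Rat forebrain membrane preparation, cell-free, read 1 h after dosing by filter-based scintillation counting. Primary screen in duplicate at 25 uM; actives (e.g. ≥30% inhibition) rerun in concentration-response up to 50 uM; fit versus DMSO.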

[18] = target: rat Acetylcholinesterase (AChE), Ache (gene 83817) (UniProt P37136); assay: NVS_ENZ_rAChE: NovaScreen (NVS) Enzymatic Assay for rat Acetylcholinesterase (AChE) (AID 2283233)
How it was run: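 Rat brain membrane acetylcholinesterase activity measured colorimetrically 0.33 h after compound addition, loss of signal relative to DMSO. Primary screen in duplicate at 25 uM; actives re-run as concentration-response with 50 uM top concentration.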

[19] = target: rat Monoamine Oxidase, MAO-B, Peripheral (MAOBP), Maob (gene 25750) (UniProt P19643); assay: NVS_ENZ_rMAOBP: NovaScreen (NVS) Enzymatic Assay for rat Monoamine Oxidase, MAO-B, Peripheral (MAOBP) (AID 2283242)
[20] = target: rat Corticotropin Releasing Factor Receptor (CRF), Crhr1 (gene 58959) (UniProt P35353); assay: NVS_GPCR_rCRF: NovaScreen (NVS) G Protein-Coupled Receptor Assay for rat Corticotropin Releasing Factor Receptor (CRF) (AID 2283300)
How it was run: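 Rat cortical membranes used as receptor source in a radioligand competitive displacement binding assay; scintillation read 2 h after dosing. Primary screen run in duplicate at 25 uM; loss of signal versus DMSO baseline indicates binding.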

[21] = target: Androgen receptor (Homo sapiens) (UniProt P10275); assay: ATG_AR_TRANS: Attagene TRANS-FACTORIAL HepG2 Assay for human Androgen Receptor (AR) (AID 2282973); conditions: HepG2 Attagene TRANS-FACTORIAL AR reporter transcription
How it was run: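 Transfected HepG2, 24 h treatment, chimeric NR-Gal4 driving GAL4-UAS reporters. mRNA induction by RT-PCR/capillary electrophoresis fluorescence; DMSO as negative control and baseline.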

[22] = Tanguay_ZF_120hpf_MUSC: Oregon State University Tanguay Lab 120 Hour Post-fertilization zebrafish Assay for Muscle Malformation (AID 2284401; active = hit-call score of the fitted dose curve at least 0.9, where 1 is the maximum; inactive = score below 0.9)
How it was run: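 Dechorionated Tropical 5D wild-type zebrafish embryos exposed statically from 6 to 120 hpf at 28C, one per well, in 0.64% DMSO. Muscle malformation scored present/absent by brightfield microscopy at 120 hpf, fitted against DMSO.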

Measured: AC50

Chain of human Phosphatase and Tensin Homolog (PTEN), PTEN (gene 5728) (P60484 whole entry, looked up): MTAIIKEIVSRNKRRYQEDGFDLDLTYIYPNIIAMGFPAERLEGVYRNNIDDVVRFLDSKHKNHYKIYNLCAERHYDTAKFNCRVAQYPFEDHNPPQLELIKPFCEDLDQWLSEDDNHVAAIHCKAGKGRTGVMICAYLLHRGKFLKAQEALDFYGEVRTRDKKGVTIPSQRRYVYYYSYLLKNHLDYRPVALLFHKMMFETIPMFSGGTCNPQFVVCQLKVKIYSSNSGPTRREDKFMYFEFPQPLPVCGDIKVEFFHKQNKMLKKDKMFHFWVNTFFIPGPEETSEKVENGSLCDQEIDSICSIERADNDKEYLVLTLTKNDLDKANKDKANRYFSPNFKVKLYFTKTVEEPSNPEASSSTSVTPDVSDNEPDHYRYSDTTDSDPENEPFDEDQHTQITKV
Chain of human AMP-activated Protein Kinase, alpha 1 (AMPKa1), PRKAA1 (gene 5562) (Q13131 whole entry, looked up): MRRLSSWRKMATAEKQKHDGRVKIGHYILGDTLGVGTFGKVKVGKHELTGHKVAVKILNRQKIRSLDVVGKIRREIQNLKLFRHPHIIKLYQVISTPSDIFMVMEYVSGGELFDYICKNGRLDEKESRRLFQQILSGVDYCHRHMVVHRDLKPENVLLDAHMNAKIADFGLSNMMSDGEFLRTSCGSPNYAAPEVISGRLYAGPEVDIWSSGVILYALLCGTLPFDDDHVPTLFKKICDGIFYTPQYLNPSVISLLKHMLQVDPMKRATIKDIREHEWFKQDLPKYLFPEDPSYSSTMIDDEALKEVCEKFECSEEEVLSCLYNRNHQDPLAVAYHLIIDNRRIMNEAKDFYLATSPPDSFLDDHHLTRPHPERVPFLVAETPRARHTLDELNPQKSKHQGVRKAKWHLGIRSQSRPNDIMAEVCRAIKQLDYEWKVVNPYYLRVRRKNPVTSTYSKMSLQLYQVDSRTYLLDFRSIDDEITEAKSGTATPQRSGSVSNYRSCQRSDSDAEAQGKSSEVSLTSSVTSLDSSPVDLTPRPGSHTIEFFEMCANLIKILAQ
Chain of Caspase-1 (Homo sapiens) (P29466 whole entry, looked up): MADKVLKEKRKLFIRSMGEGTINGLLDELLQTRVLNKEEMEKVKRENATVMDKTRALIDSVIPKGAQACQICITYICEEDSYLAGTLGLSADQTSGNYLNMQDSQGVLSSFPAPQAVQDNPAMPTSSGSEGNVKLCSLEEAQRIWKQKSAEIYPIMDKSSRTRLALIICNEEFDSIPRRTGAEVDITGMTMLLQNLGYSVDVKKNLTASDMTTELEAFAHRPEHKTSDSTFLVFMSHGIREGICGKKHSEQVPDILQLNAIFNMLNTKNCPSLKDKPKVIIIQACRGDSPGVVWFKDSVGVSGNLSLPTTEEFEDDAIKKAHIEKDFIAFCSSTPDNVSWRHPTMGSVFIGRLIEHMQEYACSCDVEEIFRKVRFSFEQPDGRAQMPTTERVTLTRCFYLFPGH
Chain of human Fibroblast Growth Factor Receptor 1 (FGFR1), FGFR1 (gene 2260) (P11362 whole entry, looked up): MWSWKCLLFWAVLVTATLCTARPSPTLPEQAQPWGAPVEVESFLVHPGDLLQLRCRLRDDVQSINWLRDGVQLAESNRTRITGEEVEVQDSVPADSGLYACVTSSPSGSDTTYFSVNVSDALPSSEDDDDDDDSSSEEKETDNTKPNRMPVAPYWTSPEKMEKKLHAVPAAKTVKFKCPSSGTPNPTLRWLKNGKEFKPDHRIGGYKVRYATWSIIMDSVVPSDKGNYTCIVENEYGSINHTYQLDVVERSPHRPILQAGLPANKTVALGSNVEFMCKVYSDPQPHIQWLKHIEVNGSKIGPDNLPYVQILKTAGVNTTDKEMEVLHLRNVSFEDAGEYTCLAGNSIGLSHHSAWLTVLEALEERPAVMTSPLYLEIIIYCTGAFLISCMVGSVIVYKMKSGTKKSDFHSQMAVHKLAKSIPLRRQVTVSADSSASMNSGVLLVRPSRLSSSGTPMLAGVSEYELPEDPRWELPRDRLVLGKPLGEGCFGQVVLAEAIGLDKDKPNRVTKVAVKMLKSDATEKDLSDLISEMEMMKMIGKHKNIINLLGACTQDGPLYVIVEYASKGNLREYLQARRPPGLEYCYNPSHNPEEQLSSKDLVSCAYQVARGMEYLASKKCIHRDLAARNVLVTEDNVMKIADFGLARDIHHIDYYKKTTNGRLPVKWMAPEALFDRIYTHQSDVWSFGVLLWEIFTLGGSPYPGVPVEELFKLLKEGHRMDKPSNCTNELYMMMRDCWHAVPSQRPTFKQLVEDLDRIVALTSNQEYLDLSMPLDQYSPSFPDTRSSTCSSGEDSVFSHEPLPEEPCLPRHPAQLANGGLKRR
Chain of Androgen receptor (Homo sapiens) (P10275 whole entry, looked up, the tested form may be a part): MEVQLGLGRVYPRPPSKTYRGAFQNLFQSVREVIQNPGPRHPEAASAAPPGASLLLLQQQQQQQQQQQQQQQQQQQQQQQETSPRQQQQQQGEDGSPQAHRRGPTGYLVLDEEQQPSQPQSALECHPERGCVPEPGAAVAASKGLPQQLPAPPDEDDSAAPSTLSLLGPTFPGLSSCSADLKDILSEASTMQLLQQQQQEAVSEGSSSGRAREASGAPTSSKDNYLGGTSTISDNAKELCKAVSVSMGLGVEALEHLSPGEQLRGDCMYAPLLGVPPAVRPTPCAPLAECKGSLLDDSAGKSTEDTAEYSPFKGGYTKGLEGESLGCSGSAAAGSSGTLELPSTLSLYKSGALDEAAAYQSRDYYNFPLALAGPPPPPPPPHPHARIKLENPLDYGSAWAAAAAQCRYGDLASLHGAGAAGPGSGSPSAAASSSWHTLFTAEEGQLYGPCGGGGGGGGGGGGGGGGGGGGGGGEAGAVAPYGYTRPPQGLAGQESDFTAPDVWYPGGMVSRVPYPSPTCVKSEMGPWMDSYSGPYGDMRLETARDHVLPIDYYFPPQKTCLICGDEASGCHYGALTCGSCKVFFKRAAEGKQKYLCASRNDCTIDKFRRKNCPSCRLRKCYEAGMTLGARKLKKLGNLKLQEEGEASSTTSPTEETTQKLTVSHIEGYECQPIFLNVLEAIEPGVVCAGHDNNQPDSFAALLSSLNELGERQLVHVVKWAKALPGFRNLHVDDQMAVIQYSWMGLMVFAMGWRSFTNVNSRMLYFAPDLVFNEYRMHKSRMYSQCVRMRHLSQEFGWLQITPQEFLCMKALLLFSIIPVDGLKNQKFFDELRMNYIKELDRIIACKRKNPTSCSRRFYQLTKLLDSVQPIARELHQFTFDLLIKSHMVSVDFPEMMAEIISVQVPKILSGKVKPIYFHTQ
Chain of human MET Proto-Oncogene, Receptor Tyrosine Kinase (MET), MET (gene 4233) (P08581 whole entry, looked up): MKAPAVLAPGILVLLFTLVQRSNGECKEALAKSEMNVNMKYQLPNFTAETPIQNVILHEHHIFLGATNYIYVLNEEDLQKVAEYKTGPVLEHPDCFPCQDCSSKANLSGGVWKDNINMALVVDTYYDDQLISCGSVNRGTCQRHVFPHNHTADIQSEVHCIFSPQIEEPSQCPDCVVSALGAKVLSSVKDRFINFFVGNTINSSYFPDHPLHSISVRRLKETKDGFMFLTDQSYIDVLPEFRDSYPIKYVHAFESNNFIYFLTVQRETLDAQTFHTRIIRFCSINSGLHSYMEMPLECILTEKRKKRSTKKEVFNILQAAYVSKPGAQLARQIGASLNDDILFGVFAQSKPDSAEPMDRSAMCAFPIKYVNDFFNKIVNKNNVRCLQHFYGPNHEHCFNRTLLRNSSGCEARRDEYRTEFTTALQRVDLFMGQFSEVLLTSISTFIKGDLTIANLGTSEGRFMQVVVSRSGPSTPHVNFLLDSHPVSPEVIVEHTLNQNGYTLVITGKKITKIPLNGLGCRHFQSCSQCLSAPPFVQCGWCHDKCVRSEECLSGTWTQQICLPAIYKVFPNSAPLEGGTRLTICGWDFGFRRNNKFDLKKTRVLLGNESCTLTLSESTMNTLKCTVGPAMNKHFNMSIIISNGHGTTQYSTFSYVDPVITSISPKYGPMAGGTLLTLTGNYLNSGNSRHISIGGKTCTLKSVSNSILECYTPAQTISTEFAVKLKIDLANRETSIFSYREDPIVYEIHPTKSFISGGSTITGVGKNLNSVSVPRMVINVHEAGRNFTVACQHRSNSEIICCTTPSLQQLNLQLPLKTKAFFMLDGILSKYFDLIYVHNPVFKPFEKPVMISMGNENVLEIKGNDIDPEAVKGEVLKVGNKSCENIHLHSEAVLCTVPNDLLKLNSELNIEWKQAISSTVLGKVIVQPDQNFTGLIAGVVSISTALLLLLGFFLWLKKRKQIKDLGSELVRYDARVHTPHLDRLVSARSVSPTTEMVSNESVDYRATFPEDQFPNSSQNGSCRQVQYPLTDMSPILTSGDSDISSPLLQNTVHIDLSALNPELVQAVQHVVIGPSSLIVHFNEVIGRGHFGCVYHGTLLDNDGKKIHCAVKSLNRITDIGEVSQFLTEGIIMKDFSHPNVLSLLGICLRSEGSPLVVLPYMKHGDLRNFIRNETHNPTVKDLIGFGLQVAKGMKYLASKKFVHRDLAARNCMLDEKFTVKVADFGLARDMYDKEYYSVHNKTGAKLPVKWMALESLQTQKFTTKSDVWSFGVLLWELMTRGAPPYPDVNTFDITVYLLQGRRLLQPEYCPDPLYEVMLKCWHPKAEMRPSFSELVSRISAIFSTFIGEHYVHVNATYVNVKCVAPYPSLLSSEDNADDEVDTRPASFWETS
Chain of human Aurora Kinase A - serine/threonine-protein Kinase 6 (AurA), AURKA (gene 6790) (O14965 whole entry, looked up): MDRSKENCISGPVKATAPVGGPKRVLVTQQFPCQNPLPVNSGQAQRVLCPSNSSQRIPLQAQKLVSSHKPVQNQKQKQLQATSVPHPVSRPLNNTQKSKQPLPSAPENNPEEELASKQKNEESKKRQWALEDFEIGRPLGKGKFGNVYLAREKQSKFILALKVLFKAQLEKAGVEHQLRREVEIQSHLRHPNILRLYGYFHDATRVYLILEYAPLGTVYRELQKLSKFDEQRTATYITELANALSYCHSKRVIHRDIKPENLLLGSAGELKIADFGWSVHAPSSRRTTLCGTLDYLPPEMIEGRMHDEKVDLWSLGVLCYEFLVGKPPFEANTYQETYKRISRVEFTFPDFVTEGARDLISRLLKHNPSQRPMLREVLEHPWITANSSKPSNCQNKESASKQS

S=C(S)NCCNC(=S)S.[Mn+2].[S-]C([S-])=NCCN=C([S-])[S-].[Zn+2]
active: [4] 1.87 µM and 1.32 µM and 2.26 µM | [6] 3.99 µM and 2.8 µM | [7] 9.75 µM and 926 nM and 5.66 µM | [8] 18.2 µM | [9] 7.49 µM and 1.15 µM | [10] 11 µM and 4.32 µM and 18.9 µM | [12] 5.61 µM and 263 nM | [13] 3.14 µM and 80.5 nM and 274 nM | [14] 898 nM and 519 nM | [16] 9.01 µM and 2.11 µM and 12.8 µM | [20] 25 µM
inactive: [1] | [2] | [3] | Caspase-1 (Homo sapiens) | [5] | [8] | [11] | [15] | [17] | [18] | [19]

C[Si](Cl)(Cl)CCC(F)(F)C(F)(F)C(F)(F)C(F)(F)C(F)(F)C(F)(F)F
inactive: [21] | [22]

O=C(O)CCC(F)(F)C(F)(F)C(F)(F)C(F)(F)C(F)(F)C(F)(F)C(F)(F)F
inactive: [21] | [22]

FC(F)(F)C(F)(F)C(F)(F)CI
inactive: [21] | [22]
